# Measured values reported in PubChem BioAssay (NCATS).
# Inconclusive results are not listed. A call without a number means that no potency is given here. Calls of active or inactive are those of the source. Calls come from the whole dose curve; as a rule, active = well fitted inhibition curve with a large enough effect; inconclusive = small, poorly fitted or top-dose-only effect; inactive = flat fitted curve, though single readings scatter.
# Target: Dual specificity protein kinase CLK4 (Homo sapiens) (UniProt Q9HAZ1)
# Sequence (Q9HAZ1 whole entry, looked up): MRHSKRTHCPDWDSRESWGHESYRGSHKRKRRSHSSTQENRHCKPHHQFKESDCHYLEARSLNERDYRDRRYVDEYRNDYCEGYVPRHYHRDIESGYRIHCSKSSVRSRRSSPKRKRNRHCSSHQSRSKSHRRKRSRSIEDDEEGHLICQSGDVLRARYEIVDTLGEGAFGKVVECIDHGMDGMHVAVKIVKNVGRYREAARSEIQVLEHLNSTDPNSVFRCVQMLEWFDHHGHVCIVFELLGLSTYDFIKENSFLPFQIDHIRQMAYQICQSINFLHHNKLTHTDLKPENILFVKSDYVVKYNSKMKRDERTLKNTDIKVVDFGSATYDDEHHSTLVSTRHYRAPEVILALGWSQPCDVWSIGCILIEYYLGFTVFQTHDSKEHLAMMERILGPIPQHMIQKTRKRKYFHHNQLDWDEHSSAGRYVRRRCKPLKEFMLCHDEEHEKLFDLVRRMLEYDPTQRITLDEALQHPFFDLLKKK
# Assay: qHTS Assay for Inhibitors of CDC-like Kinase 4 (Kinase-Glo Assay) (AID 1770); note: nearly all actives have a fitted effect of over 65% in size
# Settings: recombinant Clk4, Kinase-Glo ATP depletion luminescence; series mostly up to 66.7 µM
# Procedure: NIH Molecular Libraries Probe Production Centers Network [MLPCN] NIH Chemical Genomics Center [NCGC] MLPCN Grant: 1R03MH084827-01 Assay Submitter (PI): Tom Misteli NCGC Assay Overview: Clk4 (Invitrogen, cat# PV3839) was assayed using ATP and the RS repeat peptide (AnaSpec cat # 61722) as substrates. Following the Clk4 reaction, the remaining ATP levels were detected using Promega Kinase-Glo technology wherein the remaining ATP from the kinase reaction is detected using Ultra-Glo luciferase and D-luciferin which generates a bioluminescence signal from the ATP. The positive control for the assay was TG003 (Sigma-Aldrich, cat# 300801-52-9) which has been described as an inhibitor of Clk 4[1].
# NCGC Assay Protocol Summary: Two uL/well of substrate-buffer solution (100 uM RS peptide, 1 uM ATP, 25 mM Tris pH7.5, 10 mM MgCl2, 0.5 mM EGTA, 2.5 mM DTT, 0.01% Triton X-100 final concentration) was dispensed into 1536-well, assay plates (Greiner, solid white medium-binding plates) with Aurora Discovery BioRAPTR Flying Reagent Dispenser (FRD; Beckton-Dickenson). Using a Kalypsys pin tool equipped with a 1536-pin tool, 23 nL of compound solution was transferred to the assay plate. One uL/ well Clk4-buffer solution (25 nM Clk4, 25 mM Tris pH 7.5, 10 mM MgCl2, 0.5 mM EGTA, 2.5 mM DTT, 0.01% Triton X-100, final concentrations) was then added using the FRD yielding a total kinase reaction volume of 3 uL/ well. After 4.5 hours of room temperature incubation, 3 uL Kinase-Glo reagent was added for a final assay volume of 6 uL/ well. Luminescence was detected with the ViewLux plate reader (Perkin Elmer, Waltham, MA) after 5 min incubation using a 5 second exposure time and 2x binning.
# Potency is the fitted concentration of half-maximal effect.
row,Structure (SMILES),Potency
1,c1cncc(CNc2ccnc(-c3ccc4c(c3)OCO4)n2)c1,0.0631 µM (active)
2,CN(C)Cc1ccccc1-c1cc(N(C)Cc2ccco2)ncn1,inactive
3,CN1CCN(c2ncc3ncc(=O)n(C[C@H]4CCCO4)c3n2)CC1,inactive
4,CN1CCN(c2ncc3nc(-c4ccc(Cl)cc4)c(=O)n(Cc4cccs4)c3n2)CC1,inactive
5,COc1cccc(Nc2ncc3nc(CCc4ccccc4)c(=O)n(C)c3n2)c1,inactive
6,Cc1ccccc1-c1nccc(Nc2ccc(F)cc2)n1,inactive
7,CN(C)C(=O)c1ccc(-c2cc(Nc3ccccc3)ncn2)cc1,14.1 µM (active)
8,CN1CCN(c2ncncc2-c2ccccc2C(F)(F)F)CC1,inactive
9,CN(C)Cc1ccccc1-c1nc(N(C)C)c2ccccc2n1,inactive
10,CN(C)c1ncc2nc(-c3ccccc3)c(=O)n(-c3ccccc3)c2n1,inactive
11,Cc1nc2cnc(N3CCNCC3)nc2n(CCc2ccccc2)c1=O,inactive
12,O=c1cnc2cncnc2n1Cc1ccccc1Cl,inactive
13,CN1CCN(c2nc(-c3ccccc3C(F)(F)F)nc3ccccc23)CC1,inactive
14,COc1cccc(Cn2c(=O)c(-c3cc(F)cc(F)c3)nc3cnc(N(C)C)nc32)c1,inactive
15,COc1ccc(Oc2ncc3nc(CCc4ccccc4)c(=O)n(C[C@H]4CCCO4)c3n2)cc1,inactive
16,COc1ncc2nc(-c3ccc(F)cc3)c(=O)n(C3CC3)c2n1,inactive
17,CCNc1ncc2nc(-c3cn(C)c4ccccc34)c(=O)n(Cc3cccc(OC)c3)c2n1,inactive
18,CCNc1ncc2nc(-c3ccccc3)c(=O)n(Cc3cccs3)c2n1,inactive
19,Cc1nc2cnc(N3CCOCC3)nc2n(Cc2ccc(F)cc2)c1=O,inactive
20,Cc1nc2cnc(N3CCN(C)CC3)nc2n(-c2ccccc2)c1=O,inactive

row,Structure (SMILES),Potency
1,Cc1nc2cnc(Nc3ccccc3)nc2n(Cc2ccc(F)cc2)c1=O,inactive
2,Cc1ccccc1-c1cc(N(C)C)ncn1,inactive
3,COc1ccccc1CNc1cc(-c2c(C)noc2C)ncn1,15.8 µM (active)
4,COc1ccc2[nH]cc(CCNc3ncnc4ccc(-c5cccnc5)cc34)c2c1,2.24 µM (active)
5,Cc1noc(C)c1-c1cncnc1NCc1ccccc1,inactive
6,COCCn1c(=O)c(-c2cccc(C#N)c2)nc2cnc(Oc3ccccc3)nc21,inactive
7,COc1cccc(Nc2ncc3nc(-c4ccc(F)cc4)c(=O)n(C)c3n2)c1,inactive
8,CN(C)c1ccc(-c2ccc3ncnc(N(C)C)c3c2)cc1,3.55 µM (active)
9,COc1ccc(Oc2ncc3nc(C)c(=O)n(Cc4cccc(OC)c4)c3n2)cc1,inactive
10,Clc1ccccc1-c1nccc(NCc2cccs2)n1,inactive
11,COc1ccc(-c2nc3cnc(Oc4cccc(Cl)c4)nc3n(CCC#N)c2=O)cc1,inactive
12,FC(F)(F)c1ccccc1-c1nc(NCc2cccs2)c2ccccc2n1,inactive
13,Cc1cnc(CNc2cc(-c3cccc(NS(C)(=O)=O)c3)ncn2)cn1,25.1 µM (active)
14,Cn1cc(-c2nc3cnc(Oc4ccccc4)nc3n(C3CC3)c2=O)c2ccccc21,inactive
15,CN(C)c1ncc2nc(-c3ccc(F)cc3)c(=O)n(C[C@H]3CCCO3)c2n1,inactive
16,Cc1ccccc1-c1nccc(NCCN2CCOCC2)n1,inactive
17,COc1ccccc1CNc1nc(-c2c(C)noc2C)nc2ccccc12,inactive
18,CN(C)C(=O)c1ccc(-c2cc(NCc3cccnc3)ncn2)cc1,15.8 µM (active)
19,CNc1cc(-c2ccccc2CN(C)C)ncn1,inactive
20,COc1ccc(-n2c(=O)c(-c3cccs3)nc3cnc(N4CCOCC4)nc32)cc1,inactive
